The values below come from PubChem BioAssay AID1347416 (National Center for Advancing Translational Sciences (NCATS), 2020).

The campaign covered roughly 4,100 compounds. About 1,600 (39%) were called active. Inconclusive results (about 25%) are left out. The list shows a part of the results. A number with no mark means an inactive call. Calls follow the shape of the dose curve; as a rule, active = well fitted inhibition curve with a large enough effect; inconclusive = small, poorly fitted or top-dose-only effect; inactive = no such curve, though single readings can be large or run the other way.
% is scaled to controls: 0 for no effect and ±100 for the full control effect; potency is read from the fitted curve at half-maximal effect.

The assay is described as follows: qHTS Validation assay for Inhibitors of Plasmodium falciparum Dd2 growth in vitro. Also: nearly all actives have a fitted effect of over 70% in size. The conditions noted are these: P. falciparum Dd2 in RBCs, SYBR Green growth, 72 h; series mostly up to 28.7 µM; activity change, negative = inhibition: at the top concentration. The method, boiled down:
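P. falciparum Dd2-infected red blood cells (2.5% hematocrit, 0.3% parasitemia) grown 72 h at 37 °C under 5% O2 with compounds in a titration, 29 uM to 0.5 nM final. Growth read as SYBR Green-1 fluorescence after ~16 h lysis; artesunate 300 nM as positive control.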
(In general: qHTS replaces the single test concentration by a dilution series.)
Turning to `COc1ccc(NC(=O)c2nnn3c2CN(Cc2cccc(Cl)c2)C(=O)CC3)c(C)c1`, the Potency was 2.17 µM (active).

As for `OC(CN1CCN(c2ccccn2)CC1)Cn1c2ccc(Cl)cc2c2cc(Cl)ccc21` (configuration not stated), the Potency was 2.99 µM (active).

As for `O=C(c1ccc2c(Cl)c3c(nc2c1)CCCC3)N1CCN(c2cccc(C(F)(F)F)c2)CC1`, the “activity change, negative = inhibition” value was 10.1%. The same measure, in the same setting: the figure for `COc1ccc(C(=O)N2CCCC3(C2)NC(=O)N(Cc2cccc(Cl)c2)C3=O)cc1F` (configuration not stated) is -22%. The same measure, in the same setting: the result for `COc1ccccc1CN(C)C1CCCc2ccccc21` (configuration not stated) reads -0.478% [at 43.1 µM]. As for `CCOC(=O)c1ccc(NC(=O)c2ccco2)cc1`, the “activity change, negative = inhibition” value was -29.1%. For `O=C(NC1CC1)C1COC2(CCN(C(=O)c3ccc(F)cc3)CC2)N1C(=O)c1cccc(F)c1` (configuration not stated), the “activity change, negative = inhibition” value was -4.58%. In the case of `Cc1ccc(-c2cn3cccnc3n2)cc1NC(=O)Cc1ccccc1`, the “activity change, negative = inhibition” value is -11.2%. As to `Clc1ccc(NNc2ccnc3cc(Cl)ccc23)cc1`, the Potency was 1.5 µM (active). As for `O=C(CCSc1nc(-c2ccco2)cc(C(F)(F)F)n1)Nc1cccc(O)c1`, the “activity change, negative = inhibition” value is 0%. Same read-out and setting: the result for `Cc1noc(-c2cn(C3CCN(C(=O)C(C)Oc4ccc(Cl)cc4)CC3)nn2)n1` (configuration not stated) reads -7.34%; that for `COCC(=O)Nc1ccc2c(c1)OCC(=O)N2Cc1ccc(C)cc1`, -7.47%; that for `COc1cccc(NC(=O)[C@@H]2C[C@H](c3cccc(C(F)(F)F)c3)N(Cc3cnn(C)c3)C2)c1`, 1.04%. Take `Cc1ccc(C(=O)NCCc2noc(C3CC3)n2)cc1C`: the “activity change, negative = inhibition” value is 34.7%.

Take `Cc1ccccc1C1C(C#N)=C2N=C(N)c3c(sc4c3CCCCC4)N2C2=C1C(=O)CCC2` (configuration not stated): the Potency is 2.66 µM (active). Turning to `CCCc1noc(-c2ccn3c(CNC(=O)c4ccc(OC)cc4)nnc3c2)n1`, the “activity change, negative = inhibition” value was -13.4%.

As to `COc1ccc(/C(C)=N/NC(=S)NCCc2ccccc2)c(O)c1`, the Potency was 3.35 µM (active). For the molecule `C/C(Cl)=C/Cc1c(C)[nH]c2c(ccc3ccccc32)c1=O`, the Potency was 0.842 µM (active). With `Cc1cccc(NC(=O)CN(c2ccc(F)cc2)S(C)(=O)=O)c1`, the “activity change, negative = inhibition” value was 39.5%. Take `CC(C)=NOC(=O)c1c(C)noc1-c1snnc1C`: the Potency was 6.68 µM (active).

For `CCCNC(=O)N1CC[C@@H]2[C@H]1C(=O)N(c1cccc(F)c1)C(=O)N2Cc1cccs1`, the “activity change, negative = inhibition” value is -10.5% [at 43.1 µM]. Turning to `Cc1ccc(CN2CCc3nc(C4CC4)nc(-c4ccc(O)cc4)c3CC2)cc1`, the Potency is 4.73 µM (active). As to `COCC(=O)N[C@H]1C[C@@H](CO)N(Cc2cn[nH]c2-c2ccccc2)C1`, the “activity change, negative = inhibition” value is 9.64%. Still for that read-out and setting: the figure for `CCOC(=O)CC(=O)CSc1ccc2nnc(-c3ccccc3)n2n1` is -4.34%. On to `CCn1cnc2c(Nc3cc(F)cc(F)c3)nc(C#N)nc21`, for which the Potency was 2.37 µM (active). As for `O=C1C2=C(Nc3ccccc3SC2c2ccco2)c2ccccc21` (configuration not stated), the Potency is 4.73 µM (active). As for `O=C(NCc1nc2ccccc2[nH]1)C1=C[C@@H](c2ccccc2)C[C@@H](OCc2ccc(CO)cc2)O1`, the “activity change, negative = inhibition” value is 23.3%. Same read-out and setting: the figure for `CC(C)c1ccccc1NC(=O)CSc1nnc(COc2ccccc2Cl)o1` is 38.9%. Turning to `Cc1ccc2c(CC(=O)Nc3ccccc3C(F)(F)F)coc2c1C`, the “activity change, negative = inhibition” value is 1.01%. Still for that read-out and setting: the result for `O=C(Nc1ccccc1N1CCCC1)c1cc2ccccc2o1` reads -28.6%. The same measure, in the same setting: the result for `Cc1cccc(Cn2nnc(C(=O)Nc3cc(C)ccc3C)c2N)c1` reads 10.7%.

Regarding `O=C1CC2CCCC(C1)N2C(=O)c1ccc(C(F)(F)F)cc1`, the “activity change, negative = inhibition” value was 35.6% [at 43.1 µM]. On the same count and under the same terms, the figure for `Cc1ccc(-c2cc(C(F)F)n3ncc(C(=O)Nc4ccc(S(=O)(=O)Nc5ccccc5C)cc4)c3n2)cc1` is 74.9%. With `CC1(c2ccccc2)N(Cc2ccc(O)cc2)C(=O)OC12CCN(Cc1c[nH]c3ccccc13)CC2` (configuration not stated), the Potency is 5.31 µM (active).

Regarding `O=C(c1cc2c(s1)CCCC2)N1CCc2c(nc3cc[nH]n3c2=O)C1`, the “activity change, negative = inhibition” value is 0%. Turning to `COc1ccc(NC2=C(c3ccc(C(F)(F)F)cc3)C(=O)c3ccccc32)cc1`, the Potency was 2.11 µM (active). As to `CC(=O)NCCNC[C@@H]1C=C(C)[C@H](Cc2nnc(-c3ccccc3)o2)C[C@H]1C(C)C`, the Potency is 17.2 µM (active).

As to `O=C(Nc1ccccc1C(F)(F)F)c1cc(-c2ccccc2O)on1`, the Potency was 2.99 µM (active). Same read-out and setting: the result for `O=c1c2c([nH]c3ccccc13)CCCC2` reads 6.68 µM (active); that for `CCn1c2c(c(=N)c3c1CCC3)CCCC2`, 13.3 µM (active); that for `O=S(=O)(c1ccc2ccccc2c1)N1CCN(C(=S)Nc2ccc(F)c(Cl)c2)CC1`, 1.06 µM (active).

Regarding `COc1ccc(NC(=O)c2ccc(-c3nnc4ccc(NC(=O)C5CCC5)cn34)cc2)cc1`, the Potency was 4.22 µM (active).

With `CCOc1ccc(/C=C/C(=O)Nc2ccc3nc(N(CC)CC)cc(C)c3c2)cc1OC`, the Potency was 1.88 µM (active). As to `Cc1cc(C)c(Cn2c(=O)n(CCCCC(=O)NCc3ccccc3Cl)c(=O)c3ccccc32)c(C)c1`, the “activity change, negative = inhibition” value is 33.1%. Turning to `Cc1ccnc2nc(C(=O)Nc3cc(Cl)ccc3N3CCOCC3)nn12`, the Potency was 4.73 µM (active). In the case of `Cc1ccc(NC(=O)c2c(C)oc3ccc(O)c(CN4CCCCCC4)c23)c(C)c1`, the Potency was 4.73 µM (active). On the same count and under the same terms, the figure for `O=C1c2ccccc2C(=O)c2[nH]c(=O)[nH]c21` is 5.96 µM (active). For the molecule `CCN1CCN(Cc2ccc(NC(=O)c3ccc(C)c(NC(=O)C(=O)c4c[nH]c5ccccc45)c3)cc2C(F)(F)F)CC1`, the Potency was 1.5 µM (active).

For `O=C(/C=C/c1ccco1)NC(=S)Nc1ccccc1N1CCCC1`, the Potency is 2.66 µM (active). Consider `CCc1cccc(NC(=O)C(Cc2ccccc2)NS(=O)(=O)c2ccc3c(c2)oc(=O)n3C)c1` (configuration not stated), for which the “activity change, negative = inhibition” value was 5.42%. Take `CCOC(=O)c1[nH]c(C)c(CCC(=O)N2CCN(c3cccc(C)c3C)CC2)c1C`: the Potency is 1.33 µM (active). Still for that read-out and setting: the result for `COc1cc(C)cc(CN2CCC(Cc3ccccc3)CC2)c1O` reads 0.75 µM (active); that for `CCc1ccc(S(=O)(=O)c2nnn3c2nc(Nc2ccc(F)cc2)c2cc(Cl)ccc23)cc1`, 2.11 µM (active). For `Cc1nn(-c2ccccc2)c2c1C(c1cccnc1)N1C=C(S(=O)(=O)N3CCCCC3)C=CC1=N2` (configuration not stated), the Potency was 15 µM (active).

Turning to `CC(C)(C)N1C(=O)c2ccc(C(=O)Nc3ccc(-c4nc5ccccc5[nH]4)cc3)cc2C1=O`, the Potency is 6.68 µM (active). As for `COc1ccc(-c2cc3c(=O)n(CCNC(=O)c4c(F)cccc4Cl)ccn3n2)cc1`, the “activity change, negative = inhibition” value is -14.7%. Same read-out and setting: the figure for `COc1ccc(OC)c(CCNC(=O)c2nc(-c3ccc(Cl)cc3)n3c2CCCCC3)c1` is 6.9%.
